# Measurements: PubChem BioAssay AID2314 (National Center for Advancing Translational Sciences (NCATS), 2010)
# The campaign covered roughly 300,000 compounds. About 37,000 (12%) were called active. No stated cut-off is given here; in the data, active means max response mostly above about 13% (no sharp cut-off); inactive means mostly below about 14%. The full list was thinned out, with actives kept by preference.
# Experiment: Cycloheximide Counterscreen for Small Molecule Inhibitors of Shiga Toxin; further: read at 38.3 µM for the half of the compounds with a filed dose; 0% is about no effect
# Conditions: cell reporter, cycloheximide protein synthesis inhibition counterscreen; hits give high values
row,SMILES,max response
1,CCCC(=O)Nc1nc2ccc(NC(=O)c3c(F)c(F)c(OC)c(F)c3F)cc2s1,-1.72% (inactive)
2,COc1cc2c(cc1OC)CN(C(=O)c1cc(S(=O)(=O)N3CCCCC3)ccc1Cl)CC2,11.1% (inactive)
3,CC(C)Cn1c(N)c(C(=O)COC(=O)CN2C(=O)C3CC=CCC3C2=O)c(=O)n(C)c1=O (centres undefined),1.25% (inactive)
4,O=C(CSc1nc2ccccc2[nH]1)N/N=C/C=C\c1ccccc1[N+](=O)[O-],13.8% (active)
5,CCOc1ccc(C(=O)CCN2CCOCC2)cc1,9.26% (inactive)
6,COc1ccc(Cc2nnc(NC(=O)c3ccc(OC)cc3OC)s2)cc1,31.5% (active)
7,Cc1cc(OC(=O)c2ccc(OC(C)C)cc2)c([N+](=O)[O-])c(=O)[nH]1,10.8% (inactive)
8,COc1ccc(C(=O)Nc2ccccc2C(=O)N/N=C/c2ccccc2OC)cc1,17.9% (inactive)
9,C=CCN1CCN(C(=O)CCCc2ccccc2)CC1,1.1% (inactive)
10,CCN1CCC(=NNC(=O)c2ccc(C)c([N+](=O)[O-])c2)CC1,-3.08% (inactive)
11,COc1ccc(NC(=O)CSc2ccc(-c3ccco3)nn2)c(OC)c1,9.5% (inactive)
12,CCN(CC)S(=O)(=O)c1cccc(C(=O)NCC(=O)OCC(=O)NCc2ccccc2)c1,-1.61% (inactive)
13,Cc1ccc(C(=O)NC(=S)Nc2ccccc2C)cc1,43.9% (active)
14,COc1ccc(CCC(=O)OCC(=O)Nc2ccc(C)c(S(=O)(=O)N(C)C)c2)cc1,-1.02% (inactive)
15,CO/N=C/c1cn(-c2ccc(Cl)cc2)nn1,24.4% (active)
16,O=C(NC1CCC(O)CC1)c1ccccc1OCc1ccc(F)cc1 (centres undefined),-3.74% (inactive)
17,COc1ccc(/C=C(/NC(=O)c2ccccc2)C(=O)Nc2cccc(C(=O)O)c2)cc1,-3.46% (inactive)
18,CN1CCN(C(=O)CCc2nc(-c3ccc(Cl)cc3)no2)CC1,7.26% (inactive)
19,COc1ccc(N2CCN(C3CC(=O)N(c4ccc5c(c4)OCCO5)C3=O)CC2)cc1 (centres undefined),1.96% (inactive)
20,O=C(NCc1ccccn1)C1CCN(S(=O)(=O)c2ccc(Br)cc2)CC1,5.38% (inactive)
21,COC(=O)c1ccc(NC(=O)c2ccccc2NS(=O)(=O)c2ccccc2)cc1,7.47% (inactive)
22,O=C(CSc1nnc(-c2ccco2)n1CC1CCCO1)c1ccccc1 (centres undefined),8.39% (inactive)
23,Cc1ccc(N(CC(=O)Nc2cccc(N(C)S(C)(=O)=O)c2)S(C)(=O)=O)cc1,-1.08% (inactive)
24,Cc1ccc(C2SCC(=O)N2c2ccccc2)cc1 (centres undefined),16.9% (active)

row,SMILES,max response
1,COc1cccc(/C=N\Nc2nncc(-c3ccccc3)n2)c1,6.58% (inactive)
2,Oc1ccccc1CNc1ncc(Br)cc1Br,19.8% (active)
3,COc1ccc(NS(=O)(=O)c2ccc(Oc3c(C#N)cccc3C#N)cc2)cc1,5.34% (inactive)
4,COc1ccc(-n2cc(CNC3CCOCC3)c(-c3cccc(F)c3)n2)cc1,1.41% (inactive)
5,Cc1ccc(C(=O)CCC(=O)N(C)CC(=O)Nc2c(Cl)cccc2Cl)cc1,1.06% (inactive)
6,COc1ccc(-n2c(=O)[nH]c3cc(C(=O)NCCc4ccc(OC)c(OC)c4)ccc3c2=O)c(OC)c1,0.206% (inactive)
7,Cc1cc(NC(=O)[C@H](C)NC(=O)c2ccco2)ccc1Br,-2.49% (inactive)
8,O=C(Nc1cccn(Cc2ccccc2Cl)c1=O)NC1CCCCC1,10.8% (active)
9,Nc1ccccc1C(=O)NC1CCCCNC1=O (centres undefined),-3.17% (inactive)
10,Cc1ccccc1N1CC(C(=O)Nc2ccc3c(c2)OCO3)CC1=O (centres undefined),15.7% (inactive)
11,Cc1ccc(SC(=O)COc2ccc(C)c(C)c2)cc1,-5.87% (inactive)
12,O=C(c1ccncc1)c1ccc([N+](=O)[O-])cc1,-4.87% (inactive)
13,Nc1ccccc1SCc1cc([N+](=O)[O-])cc2c1OCOC2,24.7% (active)
14,Cc1cc(NC(=O)Nc2ccc(Cl)cc2)n(-c2ccccc2)n1,1.95% (inactive)
15,NC(=O)C1CCN(C(=O)COc2cccc3cccnc23)CC1,-4.62% (inactive)
16,COc1ccnc2c1c(=O)n(Cc1cccc(F)c1)c(=O)n2C,6.46% (inactive)
17,Cc1cc(C(=O)COC(=O)CNC(=O)c2ccc(F)cc2)c(C)n1Cc1ccco1,106% (active)
18,COc1ccc(C(=O)Nc2ccc(C(=O)NCC3CCCO3)cc2)c(OC)c1OC (centres undefined),-0.955% (inactive)
19,CN(C(=O)c1ccccc1)c1nccnc1C#N,-1.74% (inactive)
20,Cc1nn(-c2ccccc2)c(Cl)c1/C=C/C(=O)c1ccc(O)cc1,17% (active)
21,CN(CC(=O)Nc1ccc(N2CCOCC2)cc1)CC(=O)Nc1ccccc1[N+](=O)[O-],-1.06% (inactive)
22,COC1=C/C(=C/c2c(N)n3nc(CC(=O)N4CCOCC4)sc3nc2=O)C=CC1=O,21.2% (inactive)
23,CCOC(=O)C1CCN(Cc2c(C(=O)N3CCOCC3)nc3c(C)cccn23)CC1,-0.834% (inactive)
24,CC1CCN(C(=O)c2cc3nc(C4CC4)cc(C(F)(F)F)n3n2)CC1,1.99% (inactive)

row,SMILES,max response
1,Cc1cccc(Nc2nc3c(S(=O)(=O)c4ccccc4)nnn3c3ccccc23)c1C,-2.93% (inactive)
2,CCOC(=O)C1(Cc2ccccc2C)CCCN(C(=O)CCc2c(C)noc2C)C1 (centres undefined),9.83% (inactive)
3,OC(c1nc2ccccc2[nH]1)C(O)C(O)C(O)c1nc2ccccc2[nH]1 (centres undefined),-2.45% (inactive)
4,CC(NC(=O)CSc1nc2c(cc1C#N)CN(C)CC2)c1ccccc1 (centres undefined),-4.77% (inactive)
5,CN(C)CCN(C(=O)C1=COCCO1)c1nc2ccc(Cl)cc2s1,36.4% (active)
6,O=C(NCc1ccccn1)c1ccc2nc(-c3ccco3)c(-c3ccco3)nc2c1,0.719% (inactive)
7,Cc1ccc(N(C)C(=O)Oc2cccc3ccc(C)nc23)cc1,-4.01% (inactive)
8,CC(=O)Nc1ccc(NC(=O)COc2ccc(-c3ccccc3)cc2)cc1,1.23% (inactive)
9,COc1cccc(C(=O)Nc2nnc(S(=O)(=O)N3CCOCC3)s2)c1,-4.33% (inactive)
10,c1ccc2sc(NN=C3CCCC3)nc2c1,38.7% (active)
11,O=c1/c(=C/c2ccc(CNS(=O)(=O)c3ccccc3)o2)sc2n1CCN=2,-4.34% (inactive)
12,O=C(/C(=C/c1cccc(Cl)c1)c1nc2ccccc2[nH]1)c1ccccc1,46.6% (active)
13,O=C(Cn1cnc([N+](=O)[O-])n1)NCCc1ccccc1,6.14% (inactive)
14,O=C(Oc1ccc(C(=S)N2CCOCC2)cc1)c1ccc(F)cc1,-3.82% (inactive)
15,O=c1oc2ccccc2cc1-c1csc(Nc2ccc(O)cc2)n1,46% (active)
16,CC(=O)Cn1ncc(N2CCOCC2)c(Br)c1=O,8.19% (inactive)
17,CNC(=S)N/N=C/c1cn(Cc2ccc(C)cc2)c2ccccc12,3.75% (inactive)
18,Cc1ccc2nc(-c3ccc(Br)cc3)cn2c1,17.6% (active)
19,CCOc1ccccc1NC(=S)NC(=O)CCc1ccccc1,1.38% (inactive)
20,O=C(Nc1ccc2c(c1)OCO2)C1CC(c2c(F)cccc2Cl)=NO1 (centres undefined),31.8% (active)
21,Cc1ccc(NN=Nc2nc3c([nH]2)c(=O)n(C)c(=O)n3C)cc1,11.7% (inactive)
22,Cc1ccc(C)c(S(=O)(=O)Nc2cccc(-n3cnnn3)c2)c1,-4.16% (inactive)
23,CCCN1CCN(C(=O)CCCNC(=O)c2ccc(Cl)cc2)CC1,-2.8% (inactive)
24,O=C(NCCc1ccc2c(c1)OCCO2)c1cc2ccccc2o1,8.84% (inactive)

row,SMILES,max response
1,O=C(CNC(=O)c1ccc(Br)o1)NCC1CCCO1 (centres undefined),-2.05% (inactive)
2,O=S(=O)(c1ccc(Cl)s1)N1CCC2(CC1)OCCO2,2.18% (inactive)
3,Cc1nn(-c2ccccc2)c(=O)c2noc(C)c12,-1.05% (inactive)
4,CCCc1nc(NCc2ccc3c(c2)OCO3)c2nnn(Cc3ccccc3Cl)c2n1,-2.15% (inactive)
5,CC(C)NC(=O)C(c1ccc(F)cc1)N(C(=O)CCC(=O)Nc1ccccn1)c1ccccc1F (centres undefined),-2.11% (inactive)
6,Cc1cccc(C)c1NC(=O)C1CCCN1C(=O)OC(C)(C)C (centres undefined),6.96% (inactive)
7,COc1ccc(NC(=O)N2CCC(Cc3ccccc3)CC2)cc1,19.5% (active)
8,Cn1c(=O)c(Sc2ccc(Cl)cc2)c(O)c2ccccc21,-5.19% (inactive)
9,CC(C)n1cnc2c(Nc3cccc(Cl)c3)nc(N(CCO)CCCO)nc21,-7.35% (inactive)
10,O=C(CCS(=O)(=O)c1cccc2nsnc12)N1CCN(c2ccccc2F)CC1,6.58% (inactive)
11,Cc1ccc2[nH]c(=O)c(CC(=O)O)c(-c3ccccc3)c2c1,-1.3% (inactive)
12,CC1CC(=O)N(CC(=O)Nc2cccc(Cl)c2)c2ccccc2S1(=O)=O (centres undefined),-1.52% (inactive)
13,Cc1cccc(C(=O)Nc2ccc(C(=O)/C=C/c3cccs3)cc2)c1,76% (active)
14,Cc1ccccc1NC(=O)CCOc1ccccc1,32.8% (active)
15,CC(=O)Nc1ccc(S(=O)(=O)N2CCN(c3ccc([N+](=O)[O-])c(NCCN4CCOCC4)c3)CC2)cc1,-3.02% (inactive)
16,O=C(CN1C(=O)NC2(CCCCC2)C1=O)NCCc1c[nH]c2ccccc12,-0.529% (inactive)
17,Cc1cccc(-c2noc(-c3ccc(F)cc3)n2)c1,70.7% (active)
18,C/C(N)=C(/C#N)C(=O)COC(=O)c1cc(-c2ccccc2)nc2ccc(Br)cc12,-2.32% (inactive)
19,COc1ccc(C(=O)NC(C)c2nccs2)cc1OC1CCN(C(C)C)CC1 (centres undefined),-0.856% (inactive)
20,O=C(NN1C(=O)C2C(C1=O)C1C=CC2C12CC2)c1ccccc1Cl (centres undefined),0.62% (inactive)
21,O=C1c2ccccc2C2=Nc3ccccc3SC(c3ccccc3F)C12 (centres undefined),9.05% (inactive)
22,CC(C)Oc1ccc(/C=N/NC(=O)c2nnn(-c3nonc3N)c2CN(C)C2CCCCC2)cc1,-0.539% (inactive)
